Screens as filed in PubChem BioAssay.
DT40 TDP1 CPT: DT40-hTDP1 cell growth loss with CPT | chicken DT40 Tdp1-/-;hTDP1 cells + 20 nM CPT, ATP luminescence, 48 h | Potency, µM (doses to about 46.2 µM), hits mostly inhibitors | 420,000 compounds, 12% hits; also: nearly all actives have a fitted effect of over 55% in size
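Chicken DT40 Tdp1-/- cells complemented with human TDP1, 400 cells/well, exposed to compounds plus 20 nM camptothecin for at least 48 h at 37 C; viability read as ATP content by CellTiter-Glo luminescence.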
HT1080-NT tox: kills 2HG-producing HT-1080-NT fibrosarcoma cells. AID 686970. 360,000 compounds, 1.6% hits. Potency, µM (highest dose often 46.1 µM), usual class: cytotoxic. HT-1080-NT fibrosarcoma viability, CellTiter-Glo ATP luminescence, 48 h;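 also: NT is the 2HG producing partner of a matched IDH1 knockdown line; nearly all actives have a fitted effect of over 55% in size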
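Compounds were tested in concentration-response format on HT-1080-NT cells for 48 hours at 37 degrees C. Cell viability came from CellTiter-Glo luminescence; curves were classified by r2, response magnitude and activity.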
IL1B secr inh: blocks inflammasome-driven IL-1 beta release | THP-1 LPS/ATP IL-1B secretion, AlphaLISA, 16 h; stronger effect = lower value | activity change, % at 57.5 µM | 360,000 compounds, 4.7% hits; in the data active = activity change below about -50%; inconclusive = mostly about -30% to -49%
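THP-1 cells pretreated 1 hr with compounds (up to 57.5 uM final), then stimulated with LPS (250 ng/mL final) plus ATP (1.25 mM final); secreted IL-1B measured by AlphaLISA after 16 hr, decreased signal indicating inhibition.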
DT40 TDP1 no CPT: qHTS for Inhibitors of human tyrosyl-DNA phosphodiesterase 1 (TDP1): qHTS in cells in absence of CPT. Potency, µM (titrated, usually from 46.2 µM), most hits filed as inhibitors. 420,000 compounds, 15% hits. AID 686978, 2013. DT40 Tdp1-/- hTDP1 cells, no CPT, ATP luminescence, 48 h; also: nearly all actives have a fitted effect of over 55% in size
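Camptothecin absent (DMSO only). Human TDP1-complemented DT40 knockout cells, 400 cells/well, 37 °C for minimum 48 hr; ATP measured via CellTiter-Glo, 30 min dark incubation, luminescence.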
HT1080 IDH1KD tx: kills HT-1080 cells with IDH1 knockdown; HT-1080 IDH1 knockdown viability, ATP luminescence, 48 h; Potency, µM (doses to about 46.1 µM), usual class: cytotoxic; 360,000 compounds, 2% hits; AID 686971
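In this qHTS, HT-1080 cells depleted of IDH1 are exposed for 48 h at 37 °C to compound titrations. Toxicity is scored from CellTiter-Glo luminescence, with DMSO as full viability and medium alone as none.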
Hits are given with their value; . = inactive; ? = inconclusive; / = not tested or not shown; ! = not confirmed by another sample; [ ] = another dose, or the depositor's remark. An excerpt weighted towards active compounds, which were near 19% of everything screened. Unless noted, calls follow the shape of the dose curve; as a rule, active = well fitted curve in the direction sought with a large enough effect; inconclusive = small, poorly fitted or top-dose-only effect, or another doubt; inactive = no such curve, though single readings can be large; an effect the other way counts as inactive or inconclusive.

SMILES | DT40 TDP1 CPT | HT1080-NT tox | IL1B secr inh | DT40 TDP1 no CPT | HT1080 IDH1KD tx
CCN1CCOC(=O)C1CC(=O)Nc1ccc(C(C)=O)cc1 (stereo not given) | 21µM | / | / | 10µM | /
O=S(=O)(Nc1c(O)ccc2ccccc12)c1ccccc1 | ? | . | . | 16µM | .
COc1ccc(C=CC(=O)c2cc(O)ccc2O)cc1 | ? | 16.4µM | ? | ? | 18.4µM
Fc1ccc(-c2cc(-c3ccccc3)c3c(n2)-c2cc(F)ccc2OC3)cc1 | . | / | / | . | /
Nc1nnnn1CC(=O)N/N=C/c1cc([N+](=O)[O-])ccc1O | . | . | . | . | .
N#Cc1ccc(-c2cccnc2)nc1SCC(=O)Nc1sc2c(c1C#N)CCC2 | . | .[9.24 µM] | . | . | .
C[C@@H]1CN([C@@H](C)CO)C(=O)c2cc(Br)cnc2O[C@H]1CN(C)C(=O)CN1CCOCC1 | . | . | . | . | .
Cc1cc(C)c[n+](-c2[nH]c(=O)sc2/C=N/N=C(\[O-])c2cccnc2)c1 | . | . | . | . | .
O=C(Nc1ccc2c(c1)OCCO2)C(CCc1ccccc1)N1CCC(Cc2ccccc2)CC1 (stereo not given) | ? | . | . | 16µM | .
FC(F)(F)c1ccccc1Cc1c(-c2ccc(Cl)cc2)nc2c3ccccc3ccn12 | ? | . | . | 25.9µM | .
O=C(Cn1ccc(NC(=O)OCc2ccccc2)nc1=O)NCc1ccc2c(c1)OCO2 | . | . | . | . | .
COc1ccc(N2CCN(CC(=O)c3ccccc3)CC2)cc1 | ? | . | . | ? | .
CC1(C)CC(C(CC(=O)N2CCCC2)Cc2ccccc2)CCO1 (stereo not given) | . | . | . | . | .
Cc1ccc(Nc2ccc(S(=O)(=O)N3CCOCC3)cc2[N+](=O)[O-])cc1C | ? | . | . | ? | .
CCCS(=O)(=O)NC(=O)C1(C)CCN(C(=O)c2cccc(OC(F)(F)F)c2)C1 (stereo not given) | . | . | . | . | .
CCCCNC(=O)C1CC(c2ccc(C(F)(F)F)cc2)=NO1 (stereo not given) | 18.4µM | . | . | 9.2µM | .
COc1ccc(OC)c(NC(=O)Cc2coc3ccc4ccccc4c23)c1 | ? | . | . | 13µM | .
COc1ccc(-c2cc(C(=O)Nc3ccc(O)cc3)c3ccccc3n2)cc1OC | 10.3µM | ? | . | 1.46µM | .
CN(C)S(=O)(=O)c1ccc(Cl)c(C(=O)NC2=NCCS2)c1 | . | . | . | . | .
CCC(C)c1ccc(N(C(=O)c2ccco2)C(C(=O)NC2CCCC2)c2cccnc2)cc1 (stereo not given) | 18.4µM | . | . | 16.4µM | .
Cc1cc(-n2c(SCc3ccccc3F)nc3n[nH]c(C)c3c2=N)ccc1Cl | ? | ? | . | ? | 21µM
O=C(NCc1cccnc1)c1ccc(NC(=O)c2ccc([N+](=O)[O-])cc2)cc1 | 13µM | ? | . | 9.2µM | 15µM
C/C(=N\NC(=S)Nc1ccc(C)c(C)c1)c1ccc(N2CCOCC2)cc1 | 5.8µM | . | . | 5.8µM | .
Cc1ccc(NCN2C(=O)C(=O)c3ccccc32)nc1 | 2.31µM | . | . | 1.3µM | .
CCOC(=O)c1cnc2ccc(OCC)cc2c1NCCc1ccc(OC)c(OC)c1 | 3.3µM | / | / | 2.3µM | /
SMILES | DT40 TDP1 CPT | HT1080-NT tox | IL1B secr inh | DT40 TDP1 no CPT | HT1080 IDH1KD tx
CCCCN1C(=O)C2Cc3c([nH]c4ccccc34)CN2C1=S (stereo not given) | . | . | -88.4 | ? | .
CCCCC(c1nnnn1CC1CCCO1)N1CCN(c2cccc(C)c2C)CC1 (stereo not given) | ? | . | . | 16.4µM | .
CC(C(=O)NCc1ccccc1)N1CCN(c2ccc(F)cc2)CC1 (stereo not given) | . | . | . | . | .
O=C(Nc1ccncc1)Nc1ccncc1 | . | . | . | ? | .
Cc1ccc(CNC(=O)C2CC(c3cc(C(F)(F)F)cc(C(F)(F)F)c3)=NO2)o1 (stereo not given) | 3.3µM | ? | . | 4.6µM | 23µM
O=C(Nc1cc2ccc(O)cc2oc1=O)c1ccc(F)cc1 | . | / | / | ? | /
Cc1ccc(C)n1-c1nnc(N2CCCC(C(=O)NCc3ccc(Cl)cc3)C2)s1 (stereo not given) | ? | / | / | 9.2µM | /
CC(C)CCNC(=O)c1cccc(Nc2nc3ccccc3n3nnnc23)c1 | 21µM | / | / | 18µM | /
Cc1ccc(N2C(=O)c3sc4nnc(C)c(=O)n4c3C2=O)cc1 | . | . | . | . | .
